RBX1-CUL1 inh – inhibitors of human ROC1-CUL1 ubiquitin ligase activity; inhibition, % at 10 µM; E3 ubiquitin-protein ligase RBX1 (Homo sapiens) + Cullin-1 (Homo sapiens), P62877+Q13616; 140,000 tested, 0.6% active; AID 1347404, 2020; in vitro K48 di-Ub FRET, acceptor:donor ratio, 45 min; in the data active = inhibition above about 25%
Of the large screens only hits and unclear results are named; the others gave an inactive call. The full list was thinned out, with hits kept by preference.

Cc1ccc(COc2ccc(Cl)cc2/C=C2\C(=O)NN(c3ccccc3)C2=O)cc1	none
O=C(CN1C(=O)c2ccccc2C1=O)Nc1ccc(I)cc1	none
O=C1C2C(c3ccccc3)OC3(C(=O)c4ccccc4C3=O)C2C(=O)N1c1ccc(F)cc1 (stereo not drawn)	none
O=C1Oc2ccccc2C(=O)C1Sc1ccc(Cl)cc1 (stereo not drawn)	none
Cn1c(=O)c2c(nc(NCCN)n2Cc2ccc(Cl)cc2)n(C)c1=O	RBX1-CUL1 inh 26.6
Cc1nc(N2CCCC2C(=O)NC2C3CC4CC2CC(O)(C4)C3)nc2cc(S(C)(=O)=O)ccc12 (stereo not drawn)	none
O=C1NC(=S)S/C1=C/c1ccc(F)cc1	none
Cc1ccc(-c2cc(C(=O)N/N=C/c3c(O)ccc4ccccc34)n[nH]2)o1	none
COc1cc(CC2(CCC(=O)NCC3CCCCC3)CCC(=O)N2)ccc1F (stereo not drawn)	none
Cc1ccc(-c2nc3c(c(SCC(=O)Nc4cccc(C(=O)O)c4)n2)Cc2cccc(C)c2O3)cc1	RBX1-CUL1 inh 31
Cn1cc(CN2CCCC(CNC(=O)c3cccnc3)C2)c(-c2ccccc2)n1 (stereo not drawn)	none
CN1C(=O)C(=NC2CCCCC2)C2c3ccccc3C(=O)c3cccc1c32 (stereo not drawn)	none
COC(=O)c1cccc(-c2ccc(/C=C3/C(=O)NN(c4cccc(Cl)c4)C3=O)o2)c1	none
C=CC[C@@H]1CC=C[C@@H](C)N1C(=O)c1cc(COc2ccc3c(c2)OCO3)[nH]n1	none
Cc1ccc(C(=O)N2CC(C)N(C(=O)c3ccc(C)o3)CC2C)o1 (stereo not drawn)	none
O=c1[nH]cc(Cl)c2ccccc12	none
O=C(CSc1nnc(CNc2ccc(I)cc2)n1-c1ccccc1)N/N=C/c1ccccc1O	none
O=C(N=C(Cc1ccccc1)C(=O)N1CCOCC1)c1cccc(Br)c1	none
CSCCCNC(=O)C1CCCN(c2nc(C)c3ccc(S(C)(=O)=O)cc3n2)C1 (stereo not drawn)	none
CCc1cnc(-c2cccc(-c3ccn(Cc4ncccc4C)n3)c2)nc1	none
CCCCCC(=O)N1c2ccccc2C(C)(c2ccccc2)CC1(C)C (stereo not drawn)	none
Cc1cc(/C=C2/SC(=O)N(CC(=O)Nc3ccccc3F)C2=O)c(C)n1C	none
O=C1N(C2Cc3ccccc3C2)C[C@@H]2C[C@@H](c3cnc(N4CCOCC4)s3)N3CCC[C@@]123	none
Cc1cc(/C=N/NC(=O)C(C)Sc2ccccc2)c(C)n1-c1ccc(F)cc1 (stereo not drawn)	none
C=C(C)CN(CC)C(=O)c1ccc(OC2CCN(C3CCCC3)CC2)c(OC)c1	none
CCCN1CCC(Oc2cc(OC)ccc2C(=O)N2CCCC2)CC1	none
Cc1ccc(-n2c(Cl)c(Cl)nc(Cl)c2=O)cc1	RBX1-CUL1 inh 45.0
O=C(O)c1ccc(C2Nc3cccc4cccc(c34)N2)cc1	RBX1-CUL1 inh 92.7
Cc1ccc(O)c(NC(=O)c2nn3c(c2Br)NC(c2cccs2)CC3C(F)(F)F)c1 (stereo not drawn)	none
O=C1C2C(c3ccc(F)c(Cl)c3)OC3(C(=O)c4ccccc4C3=O)C2C(=O)N1c1ccc(Br)cc1 (stereo not drawn)	RBX1-CUL1 inh 93.0
CC(=O)N1CCN(c2ncccc2CNCc2ccc(C(C)C)cc2)CC1	none
COc1ccc(C(=O)C2CCCN(C(=O)CCCc3ccccc3)C2)cc1OC (stereo not drawn)	none
COc1cccc(/C=C2\CCC(=C3SCCS3)C2=O)c1	none
O=C(Cn1c(=O)cnc2ccccc21)c1ccc(Cl)cc1	none
COc1ccc(CCNC(=S)S)cc1OC	RBX1-CUL1 inh 99
Cc1ccc(-c2cc(-c3ccccc3)c3c(N)c(C(=O)Nc4cc(Cl)ccc4C)sc3n2)cc1	none
COc1cc(Br)c(Br)c(C=Nc2ccc(NC(=O)c3ccccc3Br)cc2)c1O	none
CCc1noc(C)c1C(=O)Nc1ccccc1Cc1ccccc1	none
Fc1cccc(C2Nc3cccc4cccc(c34)N2)c1	none
CC(C)c1cc(N)cc(C(=O)O)c1O	none
O=C(NC1CCCCC1)N1CCCn2c(SCc3ccccc3Cl)nnc21	none
CCc1ccccc1C1C(=O)c2ccccc2C1=O	none
CC(=O)c1c(O)ccc2c1[C@@H]1OC(=O)C[C@@H]1O2	RBX1-CUL1 inh 98.2
COc1cc(CC2(CCC(=O)N(C)Cc3cc4ccccc4s3)CCC(=O)N2)ccc1F (stereo not drawn)	none
COc1ccc(C(=O)C2C(=O)C(=O)N(CCCN(C)C)C2c2ccc(C)cc2)cc1OC (stereo not drawn)	none
COc1ccc(N=Cc2cc3c(cc2O)OC(=N)C(C#N)C3c2cccc(F)c2)cc1 (stereo not drawn)	none
O=C1Oc2ccccc2C(=O)C1C(=O)c1ccccc1 (stereo not drawn)	none
Cc1ccc(S(=O)(=O)Nc2cc(SCC(=O)O)c(O)c3ccccc23)c(C)c1	none
Cc1cnc(CN(C)C(=O)c2ccc3oc(CCCc4ccccc4)nc3c2)[nH]1	none
CNCc1cccc(OCc2ccccc2Cl)c1	none
Cc1c(Cl)cccc1N1C(=O)/C(=C/c2cc(C)n(-c3ccc(C#N)cc3)c2C)C(=O)NC1=S	none
COc1cc(OC)c([N+](=O)[O-])cc1OC	none
COc1ccc(Cl)cc1NC(=O)CSc1nnc(-c2cc3cccc(OC)c3o2)n1N	none
Cc1nc(SCC(=O)Nc2ccc3c(c2)OCCO3)c2c3c(sc2n1)CCCC3	RBX1-CUL1 inh 42.1
OCc1ccccc1C#Cc1ccccc1	none
O=C1NC(=S)S/C1=C/c1ccc(N2N=C(c3ccccc3)CC2c2ccccc2)cc1 (stereo not drawn)	RBX1-CUL1 inh 81
CC(C)(C)c1ccc(C2Nc3cccc4cccc(c34)N2)cc1	none
CC(C)(C)c1ccc(S(=O)(=O)c2cnc(SCC(=O)Nc3ccc(F)c(Cl)c3)[nH]c2=O)cc1	none
O=C1NC(=O)N(c2ccccc2F)C(=O)/C1=C/c1cccn1-c1ccc(Br)cc1	none
CN=C1CC=CC=C(C(=O)/C=C/c2ccc3c(c2)OCO3)C1=O	RBX1-CUL1 inh 93.4
CCn1c(Cc2ccccc2)nnc1SCC(=O)Nc1ccccc1OC	none
Cc1ccc(C(=O)N2CCc3cc(S(=O)(=O)N4CCOCC4)ccc32)cc1	none
Cc1cc(C)n2nc(C(=O)N3CCC4(CCCN(CC(C)(C)C)C4)C3)cc2n1 (stereo not drawn)	RBX1-CUL1 inh 29.1
CCC1OCC2C(C(=O)OC)=NN=C(C(=O)OC)C2CO1 (stereo not drawn)	none
O=C1N=c2ccccc2=C1c1sc(Nc2ccc(O)cc2)nc1O	RBX1-CUL1 inh 32
O=C(CCCCC(=O)NNC(=O)C(c1ccccc1)c1ccccc1)NNC(=O)C(c1ccccc1)c1ccccc1	none
Cc1oc(-c2ccccc2NS(=O)(=O)N(C)C)nc1CNC(=O)Cc1ccc2c(c1)OCO2	none
COc1ccc(C2=C(C#N)C(=S)N=C(C3CC3)C2)cc1	none
CN(C)c1ccc(/C=C/C(=O)c2ccc3c4c(cccc24)CC3)cc1	none
CCOc1cc(/C=C2\C(=O)N(c3ccccc3)C(=S)N2c2ccc(CC)cc2)c(Br)cc1O	none
N=C1/C(=C/c2ccc(-c3ccccc3)o2)C(=O)N=C2SC(C(F)(F)F)=NN12	RBX1-CUL1 inh 60
Cc1nnc(Sc2ncccc2[N+](=O)[O-])s1	none
O=C(NCCC1=CCCCC1)C1CC12CCN(C(=O)CCc1ccc3c(c1)OCO3)CC2 (stereo not drawn)	none
CN1C(=O)C(=NCCc2ccccc2)C2c3ccccc3C(=O)c3cccc1c32 (stereo not drawn)	RBX1-CUL1 inh 36
CCOC(=O)C1C(C)=NC(=S)NC1c1ccc(-c2cccc(Cl)c2C)o1 (stereo not drawn)	none
Nc1cccc2c1C(=O)N(c1cccc(F)c1)C2=O	none
COc1ccc(-c2cc(-c3ccccc3)nc3sc(C(=O)Nc4cccc5ccccc45)c(N)c23)cc1	none
O=C1C2=C(N=C3CC(c4ccccc4)CC(=O)C3C2c2ccc(Cl)cc2)c2ccccc21 (stereo not drawn)	none
CCOc1nc2c(c(=O)n(C)c(=O)n2C)n1Cc1cccc(F)c1	none

Screening data: PubChem, Pan Lab, Icahn School of Medicine at Mount Sinai
